IL-1B inflam inh = inflammasome signaling inhibition, IL-1 beta readout; AID 743279; hit rate 4.7% among 360,000; activity change, % at 57.5 µM; THP-1 LPS/ATP IL-1B secretion, AlphaLISA, 16 h; active compounds read low; in the data active = activity change below about -50%; inconclusive = mostly about -30% to -49%
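THP-1 cells pretreated 1 hr with compounds (up to 57.5 uM final), then stimulated with LPS (250 ng/mL final) plus ATP (1.25 mM final); secreted IL-1B measured by AlphaLISA after 16 hr, decreased signal indicating inhibition.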
ELG1 DNA repair = ELG1-dependent DNA repair inhibition. HEK293T ELG1-luciferase reporter, luminescence, 16 h; DNA damage induced by 5-fluorouridine. Potency, µM (titrated, usually from 46.1 µM), for the others: at the highest dose activity change, negative = inhibition, actives largely listed as inhibitors. hit rate 2.3% among 330,000. AID 504467; also: potency is read from the fitted curve at half-maximal effect; nearly all actives have a fitted effect of over 55% in size
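HEK293T cells expressing luciferase-tagged ELG1 (2,000/well) received 5-Fluorouridine plus compound or DMSO for 16 hr at 37 °C. Luciferase was read by ONE-Glo luminescence after 30 min at room temperature.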
DT40 TDP1 CPT = growth inhibition of DT40 Tdp1-/-;hTDP1 cells with camptothecin (screen for TDP1 inhibitors). chicken DT40 Tdp1-/-;hTDP1 cells + 20 nM CPT, ATP luminescence, 48 h. hit rate 12% among 420,000. Potency, µM (highest dose often 46.2 µM), for the others: at the highest dose activity change, negative = growth inhibition, most hits filed as inhibitors. AID 686979; also: potency is read from the fitted curve at half-maximal effect; nearly all actives have a fitted effect of over 55% in size
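Cell growth measured by CellTiter-Glo luminescence after a minimum 48 h, 37 C compound exposure with 20 nM CPT in Tdp1-knockout DT40 cells stably expressing hTDP1, seeded 400/well; qHTS titration format.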
VP16 counter = Gal4-VP16 reporter inhibition counter-screen; Drosophila S2 Gal4-VP16 UAS-luciferase, luminescence, 20 h; Potency, µM (series often up to 53.6 µM), inactives show at the top dose activity, negative = inhibition, most hits filed as inhibitors; hit rate 3.5% among 310,000;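 also: Gal4-VP16 expression switched on by copper sulfate through the metallothionein promoter; potency is read from the fitted curve at half-maximal effect; nearly all actives have a fitted effect of over 50% in size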
RORg inh = ROR gamma (mouse) transcription inhibition. P51450. Drosophila S2 Gal4-RORgamma UAS-luciferase reporter, 20 h. Potency, µM (doses to about 53.6 µM), for the others: at the top dose activity change, negative = inhibition, most hits filed as inhibitors. hit rate 5.4% among 310,000; also: potency is read from the fitted curve at half-maximal effect; nearly all actives have a fitted effect of over 60% in size
Target sequence (P51450 whole entry, looked up, the tested form may be a part): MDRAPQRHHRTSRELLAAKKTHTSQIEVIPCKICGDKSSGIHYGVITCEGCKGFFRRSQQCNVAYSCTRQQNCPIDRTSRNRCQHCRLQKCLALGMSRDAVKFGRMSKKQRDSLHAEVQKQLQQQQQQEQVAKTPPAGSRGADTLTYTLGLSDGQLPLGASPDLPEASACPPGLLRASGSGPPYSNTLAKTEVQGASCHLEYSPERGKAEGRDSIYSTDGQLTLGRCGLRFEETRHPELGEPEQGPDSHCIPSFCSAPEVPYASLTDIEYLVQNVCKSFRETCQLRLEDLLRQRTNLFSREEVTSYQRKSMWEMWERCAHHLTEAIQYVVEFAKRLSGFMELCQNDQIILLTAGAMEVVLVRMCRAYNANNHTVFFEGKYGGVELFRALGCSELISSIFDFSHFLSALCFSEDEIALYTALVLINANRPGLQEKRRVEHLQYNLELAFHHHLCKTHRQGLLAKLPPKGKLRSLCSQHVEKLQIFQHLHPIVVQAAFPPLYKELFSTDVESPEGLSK
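Stable Schneider cell line, Gal4 DNA-binding domain fused to ROR gamma, UAS-luciferase. Cmpd 1 hr RT → CuSO4 700 uM final → 20 hr RT → luciferase reagent 10 min → luminescence.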
DT40 TDP1 no CPT = qHTS for Inhibitors of human tyrosyl-DNA phosphodiesterase 1 (TDP1): qHTS in cells in absence of CPT; Potency, µM (top dose mostly 46.2 µM), without a hit: top-dose activity change, negative = growth inhibition, usual class: inhibitors; hit rate 15% among 420,000; DT40 Tdp1-/- hTDP1 cells, no CPT, ATP luminescence, 48 h; also: potency is read from the fitted curve at half-maximal effect; nearly all actives have a fitted effect of over 55% in size
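Chicken DT40 Tdp1-/- cells complemented with human TDP1, screened without camptothecin (DMSO vehicle only), 400 cells/well. Compounds pin-transferred, cells incubated at 37 °C for at least 48 hr. Growth read as ATP-dependent luminescence (CellTiter-Glo, 30 min at RT).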
The depositor's hits bear a star; ? = inconclusive; . = not tested or not shown; [ ] = dose if it differs, or a comment. Only some compounds are listed: those with a hit (about 21% of all), similar ones and a draw of the others. Unless noted, calls follow the shape of the dose curve; as a rule, active = well fitted curve in the direction sought with a large enough effect; inconclusive = small, poorly fitted or top-dose-only effect, or another doubt; inactive = no such curve, though single readings can be large; an effect the other way counts as inactive or inconclusive. % is scaled to controls: 0 for no effect and ±100 for the full control effect.

SMILES	IL-1B inflam inh	ELG1 DNA repair	DT40 TDP1 CPT	VP16 counter	RORg inh	DT40 TDP1 no CPT
CCOC(=O)N1CCN(C(=O)c2cc3n(n2)C(C(F)(F)F)CC(c2ccc4c(c2)OCO4)N3)CC1 (stereo not drawn)	0	-1%	?	-4%	8%	15µM*
Cc1cc2c(n1-c1ccc(C(=O)NCc3cccc(Br)c3)cc1)CCC(C)C2 (stereo not drawn)	.	.	?	.	.	15µM*
O=C(CCC(=O)Nc1ccc(Br)cc1)N/N=C/c1ccc(O)cc1	1	0%	-8%	1%	12%	?
CCOc1ccc(CCN2C(=S)N([C@@H](Cc3ccc(O)cc3)CN3CCC[C@@H]3CN3C(=S)NC[C@@H]3Cc3ccccc3)C[C@@H]2Cc2ccc(O)cc2)cc1	?	.	3.7µM*	.	.	4.1µM*
O=C(COc1ccc(Br)cc1)N1CCOCC1	-7	?	-11%	-27%	-10%	-16%
CCn1c(SCC(=O)Nc2nc(-c3ccc(C)cc3)cs2)nnc1-c1ccccc1O	-51*	16µM*	?	15%[0.365 µM]	?	?
CN1CCC(NC(=O)c2cc(-c3cccc(Br)c3)nc3ccccc23)CC1	-79*	3%	?	-8%	?	?
O=C(CN1CCCc2ccccc21)Nc1ccc(F)cc1[N+](=O)[O-]	17	?	?	5%	?	-4%
CC(=O)c1cccc(-c2cnc3c(NC=O)cc(-c4ccccc4F)cn23)c1	157	.	?	.	.	?
COc1ccc(NC(=O)C2CCN(C(=O)[C@@H]3Cc4ccccc4CN3)CC2)cc1	48	?	-2%	10%	21%	2%
CC(O)(c1ccc(F)c(F)c1)c1nc(-c2csc3ccccc23)cs1 (stereo not drawn)	-1	.	?	.	.	?
Cc1cc(=O)c2ccccc2n1CC(=O)NCc1ccccc1	12	?	18µM*	?	?	?
O=c1[nH]c2ccc(S(=O)(=O)N3CCCCC3)cc2[nH]1	7	2%	-13%	-4%	1%	-1%
CN1C=CC(=O)[C@@H](O)[C@H]1c1ccccc1Br	14	.	12%	.	.	11%
CC(=O)N1CCc2cc(Br)cc(S(=O)(=O)CCC(=O)N3CCN(c4cccc(C)c4C)CC3)c21	.	.	16µM*	.	.	?
CCOC(=O)/C=c1\s/c(=C\c2ccc(C(=O)OC)cc2)c(=O)n1CC(=O)Nc1ccccc1	3	?	16µM*	-20%	-1%	?
COc1cccc(Cc2nc3ccccc3nc2SCC(=O)NCCc2ccccc2)c1	.	.	18µM*	.	.	18µM*
CC1CCN(S(=O)(=O)c2ccc3c(c2)CC(C)N3C(=O)C2CCC2)CC1 (stereo not drawn)	-17	-7%	21µM*	?	?	16µM*
Cc1ccc2c(=O)cc(C(=O)Nc3cccc(C(F)(F)F)c3)oc2c1C	.	.	-27%	.	.	?
CCN(CC)CCOC(=O)c1ccc(N/C=C(/C#N)c2nc(-c3ccc(OC)c(OC)c3)cs2)cc1	-25	7%	-106%	?	?	4.6µM*
Nc1c(C(=O)Nc2ccccc2Cl)c2ccccn2c1C(=O)c1ccc(Cl)cc1	.	.	-14%	.	.	-24%
Cc1nn(CCCC(=O)NCc2ccccc2)c(=O)c2c1sc1ccccc12	.	.	?	.	.	-76%
Cc1ccc(NC(=O)CSc2nnc3n2CCCCC3)cc1S(=O)(=O)N1CCOCC1	10	.	-7%	.	.	-14%
CCOc1ccccc1NC(=O)C(OC(=O)c1cnccn1)c1ccccc1 (stereo not drawn)	2	0%	-13%	.	.	-15%
Cc1nc2ccccc2c(=O)n1NCc1cc(Br)cs1	0	?	?	8%	-32%	15µM*
SMILES	IL-1B inflam inh	ELG1 DNA repair	DT40 TDP1 CPT	VP16 counter	RORg inh	DT40 TDP1 no CPT
Cc1cccc(NC(=O)c2nc[nH]c2C(=O)N2CCN(C(=O)OC(C)(C)C)CC2)c1	-2	-28%	21µM*	.	.	?
COc1cccc(-c2cc(C(=O)NC3CC3)c3ccccc3n2)c1	7	-22%	?	-9%	-19%	?
CCC(C)(C)n1nnnc1C(c1ccncc1)N1CCC(C)CC1 (stereo not drawn)	-2	5%	-17%	1%	-22%	-3%
Oc1ccc(N=C/C=C/c2cccc(Br)c2)cc1-c1nc2ccccc2s1	-15	?	12µM*	7.9µM*	?	21µM*
CC(=O)Oc1ccc(/C=N\NC(=O)c2cc3c(ccc4ccccc43)o2)cc1	?	2%	?	-2%	1%	?
CCOCc1c(C(=O)Nc2ccc3nc(N4CCOCC4)sc3c2)oc2ccccc12	-16	12µM*	21µM*	.	.	?
CCOC(=O)N1CCN(C(=O)c2ccc3c(c2)N(C)C(=O)/C(=C\c2ccc(OCC)c(OC)c2)S3)CC1	?	?	?	-21%	13%	16µM*
O=C(NNCC(O)COc1ccccc1)c1ccccc1 (stereo not drawn)	-6	16%	-23%	7%	31%	-7%
COCCn1c(SCC(=O)Nc2cc(C)cc(C)c2)nc2ccccc2c1=O	-14	?	?	-4%	38%	?
CCOC(=O)c1sc(NC(=O)c2cc3n(n2)C(C(F)(F)F)CC(c2cccs2)N3)c(C(=O)OCC)c1C (stereo not drawn)	-14	?	?	-5%	30%	13µM*
COc1ccc(C(=O)Nc2ccc3ccccc3c2)cc1	-5	?	4%	?	?	3%
CCN1C(=O)c2ccccc2Sc2ccc(C(=O)NC(C)C)cc21	0	-4%	1%	-5%	-20%	0%
CN(c1ccccc1)S(=O)(=O)c1ccc(C(=O)Nc2ccncc2)cc1	-14	?	?	.	.	15µM*
COCc1ccc(CN2CCCC(CO)(Cc3ccccc3)C2)o1 (stereo not drawn)	5	12%	-4%	-11%	3%	?
COc1ccc(S(=O)(=O)Nc2ccc3c(c2)sc(=O)n3C)cc1Cl	.	.	23µM*	.	.	18µM*
CCOC(=O)CNC(=O)CSc1nnc(C)c(=O)[nH]1	11	12%	-6%	-6%	-17%	0%
CCCc1cc(-c2n[nH]c(=S)n2CC)cs1	13	?	6%	11µM*	7.1µM*	-22%
COc1ccc(/C=C/c2c(-c3ccc(OC)cc3)oc3ccc(-c4ccc(OC)cc4)cc23)cc1	-1	-5%	-2%	-6%	-1%	5%
CCCCNC(=O)C1c2ccccc2OCC(=O)N1CCOC (stereo not drawn)	58	.	-6%	.	.	-4%
N=c1nc2n(cc1F)C1OC(CO)C(O)C1O2 (stereo not drawn)	33	.	0.13µM*	.	.	0.13µM*
CCOc1ccc(CCN2C(=S)N([C@@H](CC(C)C)CN3CCC[C@@H]3CN3C(=S)NC[C@@H]3CC(C)C)C[C@@H]2CC(C)C)cc1	13	.	?	.	.	?

Screening results from PubChem.
